This is a sample that favours compounds with a hit; in the whole collection about 1.4% have one here.
TNF death inh – blocks TNF-alpha induced death of Jurkat FADD-/- cells; activation (protection from cell death), % at 10 µM; hit rate 0.068% among 220,000; Jurkat FADD-/- TNF necroptosis rescue, ATP luminescence, 24 h; 0 = TNF only, 100 = no-TNF cells;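 active means activation, meaning protection from cell death, of at least 50% relative to plate controls; inactive means activation below 50%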;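 further: necroptosis triggered by 40 ng/mL TNF-alpha added together with compound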
V-ATPase pH – yeast V-ATPase proton transport regulation by pHLuorin; S. cerevisiae, pHLuorin cytosolic pH fluorescence; response, % at 10 µM; hit rate 0.37% among 350,000; AID 504577; in the data active means response mostly above about 7.3%, no sharp cut-off; inactive means mostly below about 5.4%; further: actives read high
zVAD death inh – L929 zVAD cell death inhibition. L929 zVAD necroptosis rescue, ATP luminescence, 24 h; with zVAD 60 µM. viability rescue, % at 10 µM. hit rate 0.38% among 220,000;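 active means activation, scaled between plate controls, above about 75%, limit read from the data; inactive means activation under that limit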
Wee1 degr inh – inhibitors of human Wee1 degradation | reporter increase, % at 5 µM | AID 1321 | P30291 | HeLa Luc-Wee1K328M stability, luciferase luminescence; 100% = proteasome inhibitor MG132 effect | hit rate 1.2% among 220,000;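 active means activation above the mean of all tested compounds plus 3 SD, set per screening run, cut at about 8.8% in these data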;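 further: cells exposed to compound for 20 h before luminescence read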
Target sequence (P30291 whole entry K328M): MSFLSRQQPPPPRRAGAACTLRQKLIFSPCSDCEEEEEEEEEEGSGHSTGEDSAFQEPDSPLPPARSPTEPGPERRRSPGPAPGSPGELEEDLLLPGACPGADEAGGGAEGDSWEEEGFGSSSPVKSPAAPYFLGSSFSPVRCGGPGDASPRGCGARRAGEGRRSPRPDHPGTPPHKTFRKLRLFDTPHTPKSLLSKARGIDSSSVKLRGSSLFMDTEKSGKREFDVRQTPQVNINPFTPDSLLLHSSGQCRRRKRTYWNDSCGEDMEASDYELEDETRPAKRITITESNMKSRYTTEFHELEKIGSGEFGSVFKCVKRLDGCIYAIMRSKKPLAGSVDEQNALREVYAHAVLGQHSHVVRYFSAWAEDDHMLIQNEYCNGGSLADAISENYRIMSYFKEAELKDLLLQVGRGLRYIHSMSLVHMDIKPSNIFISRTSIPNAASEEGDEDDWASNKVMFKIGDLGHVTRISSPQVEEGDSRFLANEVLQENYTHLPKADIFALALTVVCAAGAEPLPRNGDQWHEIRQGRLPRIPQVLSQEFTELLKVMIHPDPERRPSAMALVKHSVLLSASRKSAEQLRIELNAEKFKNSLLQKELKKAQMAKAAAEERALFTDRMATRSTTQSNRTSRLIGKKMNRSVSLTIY
HSV augment – increases HSV replication in cells. HSV replication augmentation in cells, fold increase. hit rate 0.005% among 220,000. AID 1956. maximum fold increase; in the data active means maximum fold increase above about 1.5; tested in PC3 cells
Wee1 degr conf – human Wee1 degradation inhibition, confirmation | shares compounds with Wee1 degr inh | HeLa Luc-Wee1K328M degradation, luminescence; vehicle 0%, proteasome-blocked wells 100% | activation, % at 5 µM | hit rate 4% among 1,100 | AID 1410; in the data active means activation above about 8.9%
A number is an active result; n = inactive; x = no result given.

SMILES	TNF death inh	V-ATPase pH	zVAD death inh	Wee1 degr inh	HSV augment	Wee1 degr conf
Cn1c(SCC(=O)NC2CCS(=O)(=O)C2)nnc1-c1ccco1 (stereo not drawn)	x	n	x	x	x	x
COc1ccc(Br)cc1C(=O)N/N=C/c1cccnc1	x	n	x	x	x	x
NNC(=O)c1ccc(COc2ccc3ccccc3c2)cc1	n	n	n	15	n	n
CCn1c(NC(=O)C(C)C)c(-c2ccccc2)c(=O)c2ccccc21	n	n	n	n	n	x
Cc1cccc(-n2cc(C(=O)O)c(=O)cc2C)c1	n	n	n	n	x	x
O=C(N=C1SCC(=O)N1c1ccccc1Cl)c1ccco1	n	n	n	14	n	n
Cc1ccc(-n2ncc(C#N)c2N)cc1	n	n	n	11	n	n
C=CCNC(=O)/C=C/c1c(F)cccc1Cl	n	n	n	13.4	n	n
CC(NC(=S)Nc1ccc(Cl)cc1Cl)C(c1cccs1)N1CCCC1 (stereo not drawn)	n	n	x	n	n	x
N#C/C(=C(/O)COC(=O)c1ccc(Cl)c(S(=O)(=O)N2CCOCC2)c1)c1nc2ccccc2[nH]1	n	n	n	n	n	x
Cc1ccc(C(C)C)c(OCc2nn(CC(=O)c3ccc(OC(F)F)cc3)c3[n+]2CCCCC3)c1	n	n	n	18.0	n	n
O=C(/C=C/c1cccnc1)/C=C/c1cccnc1	n	n	n	17.6	n	21.6
O=C(NC1CC1)c1ccc(F)cc1Cl	n	n	n	n	n	x
c1ccc(-n2cnnc2SCc2cn3ccsc3n2)cc1	n	n	n	13.0	n	n
COc1ccc(C(C2C(=O)CC(C)(C)CC2=O)C2C(=O)CC(C)(C)CC2=O)cc1	n	n	n	n	n	x
NC(=S)N/N=C/c1ccc(Br)o1	n	n	n	17	n	n
Cc1cccc(C)c1NC(=O)NCCCN1CCN(c2ccccc2)CC1	n	n	n	11	n	n
Cc1ccc(CN2CCN(Cc3cccn3-c3nccs3)CC2CCO)cc1 (stereo not drawn)	n	n	n	13.3	n	n
COCC(=O)Nc1c(C(=O)Nc2ccc3c(c2)OCCO3)oc2ccccc12	n	n	n	12	n	n
Cn1c(SCC(=O)c2ccccc2)nnc1-c1cnccn1	n	n	n	12.8	n	n
CCCCN1C(=O)NC(NC(=O)c2ccco2)(C(F)(F)F)C1=O (stereo not drawn)	n	n	n	17.3	n	n
CC(C)CCc1noc(CN(C)CCC2CCOCC2)n1	n	n	n	n	n	x
CSCCC(NS(=O)(=O)c1ccc2ccccc2c1)C(=O)OCC(=O)c1ccc(C(C)C)cc1 (stereo not drawn)	n	n	n	11	n	n
CCOC(=O)c1c(N)sc(C(=O)OC)c1C	n	n	n	n	n	x
CCOCC(=O)Nc1c(C(=O)Nc2ccc3c(c2)OCCO3)oc2ccccc12	n	n	n	n	n	x
SMILES	TNF death inh	V-ATPase pH	zVAD death inh	Wee1 degr inh	HSV augment	Wee1 degr conf
COc1ccc(-c2nc(-c3ccc(O)cc3O)cs2)cc1OC	n	n	n	13.4	n	n
Cc1ccc(C2NC(=O)Cc3ccccc32)cc1 (stereo not drawn)	n	n	n	13.5	n	n
O=C(NCCSc1ccc(Cl)cc1)c1ccc(CN2CCOCC2)cc1	n	n	n	n	n	x
CC(=O)Nc1ccc2c(c1)n(C)c(=O)n2C	n	n	n	n	n	x
O=C(Oc1cccc2ccccc12)C1CC1	x	n	x	x	x	x
CCOC(=O)c1cn[nH]c1NC(=S)Nc1ccc(OC)cc1	n	n	n	12.5	n	n
Cc1ccsc1/C=C1/CN(C)Cc2c1nc1ccccc1c2C(=O)O	n	n	n	11.1	n	n
O=C(CCCCCNc1nc(=S)[nH]c2ccccc12)NCCc1ccccc1	n	n	n	n	n	x
Cc1ccccc1OCC(O)CNC1CCC(NCC(O)COc2ccccc2C)CC1 (stereo not drawn)	x	n	x	x	x	x
CCOC(=O)c1ccc(NC(=S)Nc2cccc(N)n2)cc1	n	n	n	17.9	n	n
O=[N+]([O-])c1ccc(S(=O)(=O)N2CCN=C2SCc2cccnc2)cc1	n	n	n	12	n	n
COc1ccc(C(=O)Cn2nc(CNc3ccc(Br)cc3)[n+]3c2CCCCC3)cc1	n	n	n	n	n	x
Cc1cc(C)n2nc(C(=O)Nc3cccnc3)nc2n1	n	n	x	13	n	n
O=C(Nc1cccnc1)c1sc2cccc(F)c2c1Cl	n	n	n	14.6	n	n
CNC(=S)NCc1ccc2[nH]c3c(c2c1)CCCC3	n	n	n	11	n	n
COc1cc(N/N=C(\C)c2ccc(N)cc2)nc(-c2ccccc2)n1	n	n	n	12	n	n
COc1ccccc1NC(=O)Nc1ccncc1	n	n	n	n	n	x
Cc1noc(C)c1Cn1nc(C(=O)O)c2ccccc2c1=O	n	n	n	12	n	n
COc1ccc(C(=O)NCCNc2ccc([N+](=O)[O-])cc2)cc1OC	x	n	x	x	x	x
Cc1ccc(C(=O)NC2CCN(CC(=O)NC3CCC(C)CC3)CC2)cc1 (stereo not drawn)	x	n	x	x	x	x
COc1ccc(/C=C(/C#N)C(=O)NC2CCCCC2)cc1Br	n	n	n	n	n	x
CC1(C)CC(=O)C(C(c2ccncc2)C2C(=O)CC(C)(C)CC2=O)C(=O)C1	n	n	n	13.4	n	n
Cc1cc(C)n2nc(C(=O)Nc3cccc(S(=O)(=O)N4CCCC4)c3)nc2n1	n	n	n	n	n	x
Cc1ccnc2nc(C(=O)OCC(=O)c3ccccc3)nn12	x	n	x	x	x	x
O=C(NCCc1ccccc1)c1c(O)c2ccccc2[nH]c1=O	x	n	x	x	x	x
SMILES	TNF death inh	V-ATPase pH	zVAD death inh	Wee1 degr inh	HSV augment	Wee1 degr conf
CC(=O)C[C@H]1c2cc(F)ccc2S(=O)(=O)N1c1ccc(N(C)C)cc1	x	n	x	x	n	x
Cc1cc(C)n(C(=O)c2ccc(C)c(S(=O)(=O)N3CCCCC3)c2)n1	n	n	n	24	n	n
O=C(CNCC1(N2CCOCC2)CCCCC1)Nc1ccc(Cl)cc1	n	n	n	19.3	n	n
CC1CCCCN1CC(=O)NC(=O)NCc1ccccc1 (stereo not drawn)	n	n	n	17.6	n	n
Cc1c(CNCCc2ccccc2Cl)c(C(=O)O)c(C)n1-c1ccccc1	x	n	x	x	x	x
CCOC(=O)c1ccc(NC(=O)C(CC)(CC)C(=O)OCC)cc1	n	n	n	15.7	n	n
CCOC(=O)C1CCN(C(=O)/C(C)=C\c2ccccc2)CC1	n	n	n	n	n	x
O=C(O)c1cccc2c1C(=O)c1ccc(-c3ccc(F)cc3F)cc1S2(=O)=O	x	n	x	x	x	x
COc1ccc(-c2cc(=O)c3c(O)cc(O)cc3o2)cc1	x	n	x	x	x	x
CC(=O)Nc1ccc(S(=O)(=O)N(CC(=O)NC2CC2)Cc2ccccc2)cc1	x	n	x	x	x	x
CCCN(C(=O)C1CCCN(c2ncnc3c2nc2n3CCCCC2)C1)c1ccc(F)cc1 (stereo not drawn)	x	n	x	x	x	x
CCOC(=O)c1cnc(SCC#N)nc1N	n	n	n	13.2	n	n
